This is a sample that favours compounds with a hit; in the whole collection about 6.9% have one here.
MPTP inh = inhibitors of mitochondrial permeability transition pore | inhibition, % at 10 µM | isolated mouse mitochondria, Ca2+ swelling absorbance, 30 min | AID 602449 | 360,000 tested, 1.4% active;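 active = inhibition of 50% or more, scaled per plate between neutral and stimulator controls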
CSC inhib = cancer stem cell inhibition | cancer stem cell-like cells viability, luminescence | 300,000 tested, 1.1% active | inhibition, % at 7.5 µM; in the data active = inhibition above about 75%; tested in HMLE shEcad cells
Beta cell apopt = blocks beta cell apoptosis; INS-1E cytokine-induced death, ATP luminescence, 48 h; percent of positive-control rescue, neutral wells zero; protection from apoptosis, % (no concentration beside the values); 300,000 tested, 0.8% active;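 active = Every replicate reaches about 75%, or at least half do and their mean reaches it too, limit read from the data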;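 also: higher means more ATP so stronger rescue from cytokine killing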
NR3A LBD binder = modulators (binders) of human NR3A ligand-binding domain. AID 1259313. 340,000 tested, 2.5% active. NR3A LBD differential scanning fluorimetry, Tm shift; 0% = protein alone, 100% = glycine-bound protein. Tm shift relative to glycine control, % at 25 µM;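 active = melting temperature shift of at least 10% of the positive control shift, at one fixed dose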
SKKanGAS inh = SKKanGAS growth inhibition; S. pyogenes SKKanGAS, kanamycin growth, BacTiter-Glo, 6 h; inhibition, % at 7.5 µM; 300,000 tested, 1.3% active;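 active = mean replicate score, as percent of positive control median, at least 50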;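 also: strain carries kanamycin resistance gene driven by streptokinase promoter and grows in 40 µg/ml kanamycin; loss of luminescence reflects streptokinase promoter inhibition or plain growth inhibition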
Mdm2-MdmX inh = inhibitors of human Mdm2/MdmX interaction; SaOS-2 split-luciferase Mdm2/MdmX complementation, luminescence; inhibition, % at 8 µM; O15151+Q00987; 330,000 tested, 3% active;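 active = inhibition of at least 50% at 8 µM in the primary screen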
Target sequence (O15151 whole entry, looked up): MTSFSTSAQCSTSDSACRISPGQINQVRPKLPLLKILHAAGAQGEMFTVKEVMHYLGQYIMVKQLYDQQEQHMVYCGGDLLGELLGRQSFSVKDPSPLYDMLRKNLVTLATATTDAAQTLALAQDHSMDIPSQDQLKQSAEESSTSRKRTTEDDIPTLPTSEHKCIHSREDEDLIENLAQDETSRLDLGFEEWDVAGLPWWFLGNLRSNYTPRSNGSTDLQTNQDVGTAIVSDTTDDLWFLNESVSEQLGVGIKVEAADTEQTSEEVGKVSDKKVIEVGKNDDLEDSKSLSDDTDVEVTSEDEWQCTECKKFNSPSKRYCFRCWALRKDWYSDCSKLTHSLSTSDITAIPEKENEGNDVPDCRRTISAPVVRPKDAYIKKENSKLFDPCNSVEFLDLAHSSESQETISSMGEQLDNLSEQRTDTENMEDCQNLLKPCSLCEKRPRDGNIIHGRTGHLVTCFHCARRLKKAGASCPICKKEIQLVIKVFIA
Target sequence (Q00987 whole entry, looked up): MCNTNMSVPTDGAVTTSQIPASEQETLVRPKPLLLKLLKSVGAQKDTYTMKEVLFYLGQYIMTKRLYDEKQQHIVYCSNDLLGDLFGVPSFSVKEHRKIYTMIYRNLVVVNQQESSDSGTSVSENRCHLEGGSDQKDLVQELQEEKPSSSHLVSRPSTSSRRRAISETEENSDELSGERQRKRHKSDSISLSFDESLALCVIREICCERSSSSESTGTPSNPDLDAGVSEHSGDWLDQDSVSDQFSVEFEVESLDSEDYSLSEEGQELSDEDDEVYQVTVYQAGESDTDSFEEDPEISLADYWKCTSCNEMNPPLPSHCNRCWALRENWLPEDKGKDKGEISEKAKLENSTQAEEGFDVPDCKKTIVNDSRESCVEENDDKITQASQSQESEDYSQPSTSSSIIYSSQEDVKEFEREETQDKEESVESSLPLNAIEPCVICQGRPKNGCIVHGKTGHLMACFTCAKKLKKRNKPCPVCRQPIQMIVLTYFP
Of the large screens only hits and unclear results are named; the others gave an inactive call.

O=C(O)CNC(=O)C12CC3CC(CC(Cl)(C3)C1)C2	none
Cc1cc(C)nc(NCCCc2ccccc2)n1	none
Cc1ccc(NC(=O)c2ccco2)c([N+](=O)[O-])c1	none (no result: Beta cell apopt)
CN1CCC(=O)N(CCOc2ccccc2)CC1	none
CCC(=O)N1N=C(c2cccs2)CC1c1ccc(C)cc1 (configuration not stated)	none
COc1ccc(/C=C2\SC(N3CCc4ccccc4C3)=NC2=O)cc1	NR3A LBD binder 12
Cc1cc(C)c2c(c1)-c1c(ssc1=S)C(C)(C)N2C(=O)CSc1nncn1C	none
Cc1nc(N/N=C/c2ccccn2)sc1C	Beta cell apopt 110 (no result: MPTP inh, SKKanGAS inh, Mdm2-MdmX inh)
CCOc1ccc(C(=O)NC(=S)Nc2ccccc2N2CCOCC2)cc1Br	CSC inhib 101
CCCn1c(=N)n(CC(O)c2ccc(C)cc2)c2ccccc21 (configuration not stated)	none
COc1cccc(C(=O)NC(=S)Nc2ccccc2N2CCCC2)c1	none
COc1cccc(-c2cc(C(=O)Nc3ccncc3)c3ccccc3n2)c1	none
COc1cc2c(cc1NC(=O)c1cccnc1)CCCC2	none
Cc1cc(C)c2nc(N3CCC(C(=O)NCC4CCCO4)CC3)sc2c1 (configuration not stated)	none
CC1(C(=O)Nc2cnc3ccccc3c2)CCN1C(=O)CCc1ccccc1 (configuration not stated)	none (no result: CSC inhib, Beta cell apopt, NR3A LBD binder, SKKanGAS inh, Mdm2-MdmX inh)
CCOC(=O)c1cnn(-c2nc(-c3cccc(F)c3)cs2)c1C(F)(F)F	SKKanGAS inh 64
O=C(Cn1cnc2sc3c(c2c1=O)CCCC3)NCC(=O)Nc1ccc(F)cc1F	none
COc1cc2c(cc1NC(=O)Nc1ccccc1)oc1ccccc12	NR3A LBD binder 16
Cc1[nH]c2ccccc2c1C1=NNC(=Nc2ccc(F)cc2)SC1	NR3A LBD binder 12 (no result: SKKanGAS inh)
NS(=O)(=O)c1ccc(N/N=C/c2ccc(O)cc2O)c([N+](=O)[O-])c1	NR3A LBD binder 30
C[N+]1=C(/C=C/Nc2ccccc2Cl)C(C)(C)c2ccccc21	Beta cell apopt 99
Cc1ccc(NC(=O)Nc2nc(-c3ccc(C)s3)cs2)cc1	NR3A LBD binder 24
CCOC(=O)C(=O)Nc1nc(-c2ccc3c(c2)CCN3C(=O)C2CC2)c(C)s1	none
O=C(CNc1ccc2ccccc2c1)N/N=C/c1ccc([N+](=O)[O-])o1	SKKanGAS inh 83
O=C(NCCc1c[nH]c2ccccc12)C(=O)Nc1cc2c3c(c1)CC(=O)N3CCC2	none
COc1ccc(CC2(C)OC(c3ccc(Cl)cc3)=NN2C(C)=O)cc1 (configuration not stated)	NR3A LBD binder 13.4
CCCCCN(C(=O)CCC(=O)OCC(=O)c1cccc(OC)c1)c1c(N)n(CCCC)c(=O)[nH]c1=O	none
Fc1cc(NCc2ccccc2)nc(NCc2ccccc2)n1	none
N#Cc1cccc(-c2csc(C(O)(c3ccccc3)C(F)(F)F)n2)c1 (configuration not stated)	none (no result: CSC inhib, Beta cell apopt, NR3A LBD binder, SKKanGAS inh, Mdm2-MdmX inh)
CCCOc1nc2c(c(=O)n(C)c(=O)n2C)n1C	none (no result: NR3A LBD binder)
Oc1cccc2ccc(/C=C/c3c(F)cccc3Cl)nc12	SKKanGAS inh 74 (no result: Beta cell apopt)
CCCN1C(=S)c2ccccc2C1c1ccccc1 (configuration not stated)	none
CCCCC(=O)NC(=S)NNC(=O)CCc1ccccc1	SKKanGAS inh 76
N#CC1=C2Sc3ccccc3N2CCCC1=O	none
CSc1nc2ccc(Cl)cc2[nH]1	none
CCNCc1nc2cc(Cl)ccc2c(=O)[nH]1	none
Cc1nn(-c2nc3ccccc3[nH]2)c(N)c1-c1ccc(Cl)cc1	SKKanGAS inh 68
COc1ccc(NS(=O)(=O)c2ccc(NN=Cc3ccc(C(=O)O)cc3)c([N+](=O)[O-])c2)cc1	none (no result: MPTP inh, NR3A LBD binder, SKKanGAS inh)
CC1CCC2(CC1)NC(=O)N(CC(=O)Nc1ccc3[nH]c(=O)[nH]c3c1)C2=O (configuration not stated)	NR3A LBD binder 19.5
O=C(CC(=O)Nc1ccc(Cl)cc1)N/N=C\c1cccc(F)c1	none (no result: CSC inhib)
CN(C)c1cccc(-c2cc(Nc3ccc(C(C)(C)C)cc3)ncn2)c1	none (no result: CSC inhib, Beta cell apopt, NR3A LBD binder, SKKanGAS inh, Mdm2-MdmX inh)
C[C@H](CO)N1C[C@H](C)[C@@H](CN(C)S(=O)(=O)c2ccccc2)Oc2ccc(NC(=O)Nc3ccc(C(F)(F)F)cc3)cc2C1=O	CSC inhib 102, NR3A LBD binder 23 (no result: SKKanGAS inh)
CCCCN(Cc1nc2ccccc2c(=O)[nH]1)C(=O)c1nn(C)c(=O)c2ccccc12	none (no result: CSC inhib, Beta cell apopt, SKKanGAS inh)
COc1ccc(C(=O)NNC(=S)NC(=O)c2ccc(F)cc2)cc1Br	SKKanGAS inh 102.9
CCCCCN=Cc1c(C)[nH]n(-c2nc3ccccc3s2)c1=O	Beta cell apopt 90
COc1ccc(C(=O)Nc2ccc3ccccc3c2)c(OC)c1	NR3A LBD binder 18
c1ccc(-c2nc(-c3ccccn3)no2)cc1	none
C=CCNC(C(=O)Nc1cccc(OC)c1)c1ccccc1 (configuration not stated)	NR3A LBD binder 15
C=CCSc1nc(-c2ccccc2)c2cc(Cl)ccc2n1	SKKanGAS inh 57
Nc1nonc1-n1nnc(C(=O)N/N=C/c2ccccc2)c1CSc1ccccc1	NR3A LBD binder 35
COc1cc(C(=O)OC2CC3CCC2(C)C3(C)C)ccc1OC(C)=O (configuration not stated)	CSC inhib 81 (no result: Beta cell apopt)
COc1ccc(NC(=O)Nc2ccc(F)c(F)c2)c(OC)c1	NR3A LBD binder 22
O=S1(=O)CCOC[C@H](Cc2ccccc2)N1Cc1ccc(Cl)cc1	none
Cc1cccc2cc(CN(CC3CCCO3)C(=S)NCc3ccco3)c(=O)[nH]c12 (configuration not stated)	NR3A LBD binder 13
COc1cc(/C=C2\C(=O)ON=C2c2ccc(Cl)cc2)ccc1O	CSC inhib 87 (no result: MPTP inh)
Cc1cc(=O)oc2cc(NC(=O)c3ccccc3Cl)ccc12	none
Cc1cc(Br)cn2c(CC(C)(C)C)c(-c3cccc(Cl)c3)nc12	none (no result: CSC inhib, Beta cell apopt, NR3A LBD binder, SKKanGAS inh, Mdm2-MdmX inh)
CCN(CC)CCCNc1nc(N)c([N+](=O)[O-])c(N2CCCCCC2)n1	SKKanGAS inh 66
CC(=O)OCCNc1cc(N2CCN(C)CC2)c2noc3c2c1C(=O)c1ccccc1-3	none (no result: CSC inhib, Beta cell apopt, SKKanGAS inh, Mdm2-MdmX inh)

Compound activity: PubChem, several laboratories
